HT1080 IDH1KD tx = kills HT-1080 cells with IDH1 knockdown; HT-1080 IDH1 knockdown viability, ATP luminescence, 48 h; Potency, µM (doses to about 46.1 µM), for the others: top-dose activity, negative = toxicity, usual class: cytotoxic; 2% of 360,000 active; AID 686971;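 also: 0% = DMSO wells and -100% = cell-free medium wells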
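CellTiter-Glo luminescence after 48 h compound exposure at 37 degrees C of IDH1-knockdown HT-1080 cells in 5% FBS RPMI. %Activity scaled between DMSO wells and cell-free media wells, with curves fitted and assigned curve classes.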
DT40 TDP1 CPT = DT40-hTDP1 cell growth loss with CPT; Potency, µM (top dose mostly 46.2 µM), without a hit: top-dose activity change, negative = growth inhibition, most hits filed as inhibitors; chicken DT40 Tdp1-/-;hTDP1 cells + 20 nM CPT, ATP luminescence, 48 h; 12% of 420,000 active; also: nearly all actives have a fitted effect of over 55% in size
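Chicken DT40 Tdp1-/- cells stably complemented with human TDP1 were seeded at 400 cells/well in medium containing 20 nM camptothecin, exposed to pin-transferred compounds, and grown at 37 °C for at least 48 hr. Viability was read as ATP luminescence.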
KB-V1 MDR tox = kills drug-selected multidrug resistant KB-V1 cells. KB-V1 MDR cells viability, CellTiter-Glo, 72 h. Potency, µM (series often up to 46.1 µM), hits mostly cytotoxic. 3.4% of 400,000 active. AID 1347076; also: nearly all actives have a fitted effect of over 60% in size
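Potencies derive from concentration-effect curves fitted to normalized luminescence (CellTiter-Glo) of KB-V1 cells treated for 72 h at 37 degrees C in phenol-red-free DMEM containing 10% FBS.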
KB-3-1 tox = kills parental KB-3-1 adenocarcinoma cells. AID 1347075. Potency, µM (top dose mostly 46.1 µM), hits mostly cytotoxic. 1.4% of 400,000 active. KB-3-1 viability, CellTiter-Glo ATP luminescence, 72 h; also: nearly all actives have a fitted effect of over 60% in size
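Luminescent ATP read-out (CellTiter-Glo) measures survival of drug-naive KB-3-1 cells after 72 h compound exposure at 37 °C. Titration series was screened from lowest to highest concentration, with DMSO vehicle plates as background controls.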
TDP1 cell noCPT = qHTS for Inhibitors of human tyrosyl-DNA phosphodiesterase 1 (TDP1): qHTS in cells in absence of CPT; AID 686978, 2013; Potency, µM (highest dose often 46.2 µM), for inactives: top-dose activity change, negative = growth inhibition, usual class: inhibitors; 15% of 420,000 active; DT40 Tdp1-/- hTDP1 cells, no CPT, ATP luminescence, 48 h; also: nearly all actives have a fitted effect of over 55% in size
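Luminescent ATP content (CellTiter-Glo) served as the growth readout. Knockout chicken DT40 cells expressing human TDP1 were exposed to compounds without camptothecin for a minimum 48 hr at 37 °C.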
HT1080-NT tox = kills 2HG-producing HT-1080-NT fibrosarcoma cells | HT-1080-NT fibrosarcoma viability, CellTiter-Glo ATP luminescence, 48 h | Potency, µM (doses to about 46.1 µM), inactives show at the highest dose activity, negative = less viability, actives largely listed as cytotoxic | 1.6% of 360,000 active;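 also: NT is the 2HG producing partner of a matched IDH1 knockdown line; 0% = DMSO-treated cells and -100% = media-only wells without cells; nearly all actives have a fitted effect of over 55% in size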
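Toxicity toward the 2HG-producing NT line was scored as %Activity, normalised to DMSO and no-cell wells, from CellTiter-Glo luminescence after 48 hours' treatment.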
Active calls of the source: *; i = inactive; ? = inconclusive; . = no result given; ! = not confirmed by another sample. This is a sample that favours compounds with a hit; in the whole collection about 19% have one here. Calls follow the shape of the dose curve; as a rule, active = well fitted curve in the direction sought with a large enough effect; inconclusive = small, poorly fitted or top-dose-only effect, or another doubt; inactive = no such curve, though single readings can be large; an effect the other way counts as inactive or inconclusive. Unless noted, % is scaled to controls: 0 for no effect and ±100 for the full control effect; potency is read from the fitted curve at half-maximal effect.

SMILES	HT1080 IDH1KD tx	DT40 TDP1 CPT	KB-V1 MDR tox	KB-3-1 tox	TDP1 cell noCPT	HT1080-NT tox
CCCCN(CC)C(=O)Cn1nc(Cc2ccncc2)c2ccccc2c1=O	10%	-10%	i	i	1%	12%
COc1cccc(Cc2nc3ccccc3nc2SCC(=O)N2CCCc3ccccc32)c1	.	18µM*	i	i	?	.
CCCN1CCC(=NNc2ccc(S(=O)(=O)N3CCOCC3)cc2[N+](=O)[O-])CC1	15µM*	2.6µM*	7.3µM*	4.6µM*	2.6µM*	?
Cn1cnc([N+](=O)[O-])c1Sc1ncnc2nc[nH]c12	4.1µM*	?	?	1.8µM*	?	4.1µM*
COc1ccc(C2c3[nH]c4ccccc4c3CCN2CCCn2cccn2)c(C)c1C (stereo not drawn)	?	12µM*	i	i	13µM*	?
Cc1c(C(=O)Nc2ccc(F)c(F)c2)oc2ccc(S(=O)(=O)N3CCCCC3)cc12	-9%	23µM*	7.3µM*!	i	?	13%
COc1cc2c(c(OC)c1OC)-c1ccc(NC(=O)c3ccc(F)cc3)c(=O)cc1[C@@H](NC(C)=O)CC2	?	8.2µM*	i	?	7.3µM*	?
CCOc1ccc2[nH]c3c(N4CCN(C(=O)c5ccco5)CC4)ncnc3c2c1	?	16µM*	i	i	13µM*	?
CCOC(=O)C1(CCOC)CCN(Cc2cccc(OCc3ccccc3)c2)CC1	-1%	15µM*	i	?	16µM*	-2%
Cc1c(C)c2ccc(OCC(=O)N(C)C3CCS(=O)(=O)C3)c(C)c2oc1=O (stereo not drawn)	-17%	-12%	i	i	-5%	-1%
Cc1ccc(/C=C/c2nc3ccccc3c(=O)[nH]2)cc1	-12%	?	i	i	?	-5%
O=C(c1ccc(Cl)cc1)N1CCC(=O)N(C(CO)Cc2ccccc2)CC1 (stereo not drawn)	0%	5%	i	i	8%	-2%
N=C1C=CC(=C(c2ccc(N)cc2)c2ccc(N)cc2)C=C1	7.3µM*	2.9µM*	i	3.7µM*	3.3µM*	23µM*
CS(=O)(=O)c1nc(-c2ccc(F)cc2)cc(C(F)(F)F)n1	8.2µM*	1.3µM*	?	?	1.8µM*	21µM*
COc1ccc(CNC(=O)c2ccc3nccnc3c2)cc1	-15%	-5%	i	i	-12%	1%
COc1cc2nc(CN(C)Cc3nc4ccccc4c(=O)[nH]3)[nH]c(=O)c2cc1OC	7.1µM*	13µM*	i	i	13µM*	18µM*
CCC(C)Sc1cc(-c2nc3ccc(Cl)cn3c2NC2CCCCC2)ccc1OC (stereo not drawn)	2%	16µM*	10µM*!	?	15µM*	-9%
COc1cccc(-c2nc(N3CCCC3)c3ccccc3n2)c1O	5%	18µM*	i	i	12µM*	9%
N#CC1(NC(=O)COC(=O)c2nc(Cl)c(Cl)c(N)c2Cl)CCCCC1	8%	-2%	i	i	0%	14%
CCCN(CCC)C(=O)Cn1c(=O)c2ccccc2n2c(=S)sc(-c3ccccc3C)c12	22%	10µM*	?	i	15µM*	24%
COc1ccc(CNC(=O)CN2C(=O)CCCc3ccccc32)cc1	.	-20%	i	i	2%	.
Cc1cc(=O)nc2c3ccccc3n(CC(=O)NCCC3=CCCCC3)n12	-6%	-15%	i	i	-4%	-9%
Cc1nn(-c2ccccc2)c(N)c1C1(O)C(=O)Nc2ccc([N+](=O)[O-])cc21 (stereo not drawn)	3%	5%	i	i	8%	-2%
CCN(CC(=O)NCc1ccc(Cl)cc1)C(=O)C(C)Sc1ccccc1 (stereo not drawn)	3%	?	.	.	-8%	4%
Cc1ccccc1NC(=O)CCC(=O)N1CCSc2ccccc21	.	-27%	.	.	?	.
SMILES	HT1080 IDH1KD tx	DT40 TDP1 CPT	KB-V1 MDR tox	KB-3-1 tox	TDP1 cell noCPT	HT1080-NT tox
COc1ccc(-n2c(=S)[nH]c3cc(C(=O)NCCCN4CCCC4=O)ccc3c2=O)c(OC)c1	-16%	-15%	i	i	4%	1%
CCCCN1C(=O)C(CC(=O)NCCCN(C)C)CC(C(=O)N(C)C)=C1C (stereo not drawn)	3%	1%	i	i	-6%	-1%
O=C(O)c1ccccc1Nc1ccccc1	-4%	21µM*!	i	i	?	-7%
CCCC(C)NCC(=O)Nc1ccccc1-c1ccccc1 (stereo not drawn)	-7%	-29%	i	i	-24%	-4%
C=C1C(=C/C=C2\CCC[C@]3(C)[C@@H]([C@H](C)CCCC(C)C)CC[C@@H]23)C[C@@H](O)C[C@@H]1O	.	?	.	.	11µM*	.
Fc1ccc2[nH]c3c(N4CCN(c5ccccc5)CC4)ncnc3c2c1	21µM*	5.2µM*	16µM*	i	4.6µM*	?
COc1cc(C(=O)NNC(=O)COc2cccc(F)c2)ccc1OCC(=O)N1CCOCC1	-21%	1%	i	i	12%	-7%
CCOc1ccc(NS(=O)(=O)c2ccc(OCC)c3ncccc23)cc1	10µM*	11µM*	13µM*	?	10µM*	11µM*
O=c1c2c([nH]c3ccccc13)CCCCC2	-5%	-28%	i	i	?	?
C=CCn1c(SCC(=O)c2[nH]c(C)c(C(=O)OC)c2C)nc2scc(-c3ccc(OC)c(OC)c3)c2c1=O	7%	16µM*	6.5µM*	4.1µM*	8.2µM*	1%
Cc1ccc(F)c([C@H]2[C@@H]3C=CCC[C@@]3(C)C(=O)N2Cc2ccccc2)c1	-3%	?	i	i	?	-4%
COc1ccc(OC)c(CNS(=O)(=O)c2c(C)nc3scc(C)n3c2=O)c1	1%	-2%	?	i	-3%	-1%
CC(C)c1ccc(C(=O)Nc2ccc(CN3CCOCC3)cc2)cc1	-18%	?	i	i	?	0%
Cc1ccc(S(=O)(=O)N(CC(=O)NC2CCCC2)c2cccc(C)c2)cc1	7%	-13%	4.1µM*	i	?	10%

Screening results deposited in PubChem BioAssay by National Center for Advancing Translational Sciences (NCATS).
